Data taken from PubChem BioAssay (Tox21).
“And” between values parts separate entries of the source, which are not always exact repeats. Equal values may be shown once. Records with an inconclusive call do not appear. Entries that show only a call come without a potency. More than one record can exist for a structure, and the calls need not agree. The source made the active and inactive calls. Unless noted, calls come from the whole dose curve; as a rule, active = well fitted curve in the direction sought with a large enough effect in the repeat runs; inconclusive = weak or mixed curves; inactive = no such curve, though single readings can be large; an effect the other way counts as inactive or inconclusive.

Columns and labels:
[1] = target: Retinoic acid receptor RXR-alpha (Homo sapiens) (UniProt P19793); test: qHTS assay to identify small molecule agonists of the RXR signaling pathway (AID 1159527; calls by dose curve; note: nearly all actives have a fitted effect of over 35% in size)
Retinoic acid receptor RXR-alpha (Homo sapiens), sequence (P19793 whole entry, looked up): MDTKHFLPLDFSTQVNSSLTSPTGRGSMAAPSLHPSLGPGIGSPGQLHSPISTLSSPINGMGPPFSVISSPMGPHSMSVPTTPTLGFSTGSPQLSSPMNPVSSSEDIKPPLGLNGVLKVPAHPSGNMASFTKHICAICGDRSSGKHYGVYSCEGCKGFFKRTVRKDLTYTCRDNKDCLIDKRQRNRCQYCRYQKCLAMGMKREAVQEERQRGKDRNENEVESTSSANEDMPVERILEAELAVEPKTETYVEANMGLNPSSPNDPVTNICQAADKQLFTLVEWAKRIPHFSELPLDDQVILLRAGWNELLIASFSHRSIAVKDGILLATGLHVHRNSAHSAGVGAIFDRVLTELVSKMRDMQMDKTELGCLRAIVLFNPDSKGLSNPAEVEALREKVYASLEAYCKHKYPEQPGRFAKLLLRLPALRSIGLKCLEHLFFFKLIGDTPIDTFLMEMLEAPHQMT
Outline: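 qHTS of the Tox21 10K library in GeneBLAzer RXR-alpha HEK 293T cells carrying a beta-lactamase reporter […]; 16 hr treatment, 9-cis retinoic acid as agonist control, FRET read-out.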

[2] = qHTS assay to identify small molecule agonists of the RXR signaling pathway - cell viability counter screen (AID 1159529); note: nearly all actives have a fitted effect of over 50% in size; note: potency is the fitted concentration of half-maximal effect
Outline: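 Cell viability is measured by CellTiter-Glo luminescence, 30 min at room temperature, in wells already read for beta-lactamase. Engineered HEK 293T cells (RXR-alpha-UAS-bla) are dosed 16 hr at 37 C. Tetraoctyl ammonium bromide serves as positive control.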

[3] = qHTS assay to identify small molecule antagonists of the retinoid acid receptor (RAR) signaling pathway - cell viability counter screen (AID 1159551); note: nearly all actives have a fitted effect of over 35% in size
Outline: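 Seed C3RL4 cells; next day add compound, then retinol to 1 uM final; incubate 6 h at 37 C; add CellTiter-Glo; read luminescence after 30 min at RT.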

[4] = qHTS assay to identify small molecule antagonists of the estrogen related receptor (ERR) signaling pathway - cell viability counter screen (AID 1224818);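 note: viability measured after 17.5 h of compound exposure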
Outline: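 In the same ERR cell assay, compound-treated wells (17.5 h, 37 C) were multiplexed with a fluorogenic viability reagent, CellTiter-Fluor, read after 30 min to flag cytotoxic substances.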

[5] = qHTS assay to identify small molecule antagonists of the estrogen related receptor signaling pathway with the pleiotropic PPARgamma coactivator (PGC) cell viability counter screen (AID 1224822)
Outline: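 Compounds in DMSO, with positive and negative controls, were applied to PGC/ERR cells (2,000/well) and left 17.5 h at 37 C before CellTiter-Fluor detection.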

[6] = qHTS assay to identify small molecule antagonists of the estrogen related receptor (ERR) signaling pathway from Tox21 library - cell viability counter screen (AID 1224834); note: nearly all actives have a fitted effect of over 30% in size; note: potency is the fitted concentration of half-maximal effect
Outline: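 CellTiter-Fluor fluorescence measured; ERR cells; 17.5 h compound incubation at 37 C; 30 min reagent step.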

[7] = target: Luciferin 4-monooxygenase (Photinus pyralis) (UniProt P08659); test: qHTS assay to identify small molecule inhibitors of firefly luciferase (AID 1224835); note: nearly all actives have a fitted effect of over 25% in size; note: potency is the fitted concentration of half-maximal effect
Luciferin 4-monooxygenase (Photinus pyralis), sequence (P08659 whole entry, looked up): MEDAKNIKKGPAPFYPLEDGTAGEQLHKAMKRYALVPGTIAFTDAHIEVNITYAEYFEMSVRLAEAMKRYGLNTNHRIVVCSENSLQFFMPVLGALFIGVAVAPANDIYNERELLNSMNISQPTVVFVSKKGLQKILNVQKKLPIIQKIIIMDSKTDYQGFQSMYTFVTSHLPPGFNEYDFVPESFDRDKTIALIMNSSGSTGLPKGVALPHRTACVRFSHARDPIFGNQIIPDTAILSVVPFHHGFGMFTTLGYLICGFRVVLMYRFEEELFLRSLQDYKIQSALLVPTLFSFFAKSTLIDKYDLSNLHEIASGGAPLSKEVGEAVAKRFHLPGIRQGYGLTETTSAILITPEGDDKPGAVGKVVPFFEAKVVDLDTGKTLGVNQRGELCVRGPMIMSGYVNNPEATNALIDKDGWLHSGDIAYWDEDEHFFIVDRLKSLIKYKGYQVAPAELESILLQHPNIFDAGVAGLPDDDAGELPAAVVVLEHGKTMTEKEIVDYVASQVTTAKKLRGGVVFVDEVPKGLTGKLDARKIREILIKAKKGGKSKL
Outline: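 Biochemical qHTS: compounds run as interplate titrations against purified firefly enzyme, with D-luciferin and ATP each at its KM concentration. Light output recorded by CCD imaging.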

[8] = qHTS assay to identify small molecule agonists of the constitutive androstane receptor (CAR) signaling pathway - cell viability counter screen (AID 1224836); note: nearly all actives have a fitted effect of over 45% in size
Outline: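 Counter screen multiplexed with the CAR reporter readout: HepG2 cells co-transfected with hCAR and the CYP2B6-2.2kb construct receive a 15-concentration compound series and 0.75 uM PK11195 (final), then CellTiter-Fluor fluorescence is read after 23 h.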

[9] = qHTS assay to identify small molecule antagonists of the constitutive androstane receptor (CAR) signaling pathway - cell viability counter screen (AID 1224837); note: nearly all actives have a fitted effect of over 45% in size
Outline: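 Using CellTiter-Fluor, viability is scored in HepG2 cells stably carrying hCAR and a 2.2kb CYP2B6 reporter after 23 hr compound exposure across 15 concentrations, with CITCO present at 50 nM.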

[10] = qHTS assay to identify small molecule antagonists of the estrogen related receptor signaling pathway with the pleiotropic PPARgamma coactivator (PGC) from Tox21 10K library - cell viability counter screen (AID 1224840; active = well fitted cell-killing curve with a large enough effect in the repeat runs, not every such curve was filed as active; note: nearly all actives have a fitted effect of over 40% in size; note: potency is the fitted concentration of half-maximal effect)
Outline: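 Here the PGC/ERR cells serve as a cytotoxicity control: they are exposed to compounds for 17.5 hours at 37 C, and live-cell signal is quantified using CellTiter-Fluor fluorescence.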

[11] = qHTS assay to identify small molecule agonists of the hypoxia (HIF-1) signaling pathway - cell viability counter screen (AID 1224844; calls by dose curve; note: nearly all actives have a fitted effect of over 50% in size; note: potency is the fitted concentration of half-maximal effect)
Outline: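 Multiplexed with the HRE beta-lactamase assay, this viability read used CellTiter-Glo luminescence (30 min, RT) on HRE-bla ME-180 cells treated 17 hrs with compounds in 0.5% dialyzed FBS medium.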

[12] = qHTS assay to identify small molecule agonists of H2AX (AID 1224845; active = well fitted activation curve with a large enough effect in the signal ratio in the repeat runs, not every such curve was filed as active; the % refers to the signal ratio; note: potency is the fitted concentration of half-maximal effect)
Outline: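 Wild-type CHO-K1 cells, plated overnight, exposed 3hr at 37C to 15 concentrations (0.76% DMSO final). Lysed, then HTRF anti-pH2AX (S139) cryptate and anti-H2AX-d2 antibodies, 24 hr room temperature; 665/620 nm emission read.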

[13] = qHTS assay to identify small molecule agonists of the hypoxia (HIF-1) signaling pathway (AID 1224846; active = well fitted activation curve with a large enough effect in the signal ratio in the repeat runs, not every such curve was filed as active; the % refers to the signal ratio)
Outline: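 Hypoxia-pathway activation was scored as increased beta-lactamase from an HRE-controlled reporter in ME-180 cells; plated at 2,000 cells per well with 0.5% dialyzed FBS, they were exposed 17 hrs to compounds and then given CCF4-AM.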

[14] = qHTS assay to identify small molecule antagonists of the retinoic acid receptor (RAR) signaling pathway (AID 1159552; note: nearly all actives have a fitted effect of over 50% in size)
Outline: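 Quantitative HTS in C3RL4 RARE-luciferase reporter cells. Compounds were added with 1 uM (final) retinol; luminescence was read after 6 hr.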

[15] = qHTS assay to identify small molecule agonists of the retinoic acid receptor (RAR) signaling pathway (AID 1159553); conditions: C3RL4 RARE luciferase reporter, agonist, 6 h; activation: at 73.3 µM (top of the series) unless noted
Outline: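 Activation of retinol signaling was monitored via a RARE luciferase reporter in C3RL4 cells. After 6 hr compound treatment at 37 C, detection reagent was added for 30 min at room temperature before luminescence reading.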

[16] = target: Nuclear receptor subfamily 1 group I member 3 (Homo sapiens) (UniProt Q14994); test: qHTS assay to identify small molecule antagonists of the constitutive androstane receptor (CAR) signaling pathway (AID 1224838);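 note: HepG2 cells stably expressing hCAR with CYP2B6 luciferase reporter stimulated by CITCO; nearly all actives have a fitted effect of over 40% in size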; note: potency is the fitted concentration of half-maximal effect
Nuclear receptor subfamily 1 group I member 3 (Homo sapiens), sequence (Q14994 whole entry, looked up): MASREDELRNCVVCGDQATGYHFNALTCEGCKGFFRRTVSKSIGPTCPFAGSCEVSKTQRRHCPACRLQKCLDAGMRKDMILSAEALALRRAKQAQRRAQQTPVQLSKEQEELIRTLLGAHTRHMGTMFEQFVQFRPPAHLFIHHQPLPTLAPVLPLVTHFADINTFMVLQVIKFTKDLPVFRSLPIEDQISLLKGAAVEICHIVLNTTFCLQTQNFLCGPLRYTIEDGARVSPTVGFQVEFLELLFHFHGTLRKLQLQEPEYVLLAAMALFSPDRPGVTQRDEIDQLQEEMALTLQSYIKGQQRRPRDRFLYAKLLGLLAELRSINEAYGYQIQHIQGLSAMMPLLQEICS
Outline: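 Reporter luminescence was quantified after 24 h exposure of hCAR/CYP2B6-2.2kb double-stable HepG2 cells to compounds at 15 concentrations in the presence of 50 nM CITCO final.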

[17] = target: Nuclear receptor subfamily 1 group I member 3 (Homo sapiens) (UniProt Q14994); test: qHTS assay to identify small molecule agonists of the constitutive androstane receptor (CAR) signaling pathway (AID 1224839); note: nearly all actives have a fitted effect of over 15% in size; note: potency is the fitted concentration of half-maximal effect
Outline: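 A 15-concentration quantitative screen uses HepG2 cells co-transfected stably with human CAR and CYP2B6-2.2kb reporter. Treatment lasts 24 h with 0.75 uM PK11195 final present; ONE-Glo luminescence is the signal.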

[18] = target: Thyrotropin receptor (Homo sapiens) (UniProt P16473); test: qHTS assay to identify small molecule agonists of the thyroid stimulating hormone receptor (TSHR) signaling pathway (AID 1224843; calls by dose curve; note: nearly all actives have a fitted effect of over 45% in size)
Thyrotropin receptor (Homo sapiens), sequence (P16473 whole entry, looked up): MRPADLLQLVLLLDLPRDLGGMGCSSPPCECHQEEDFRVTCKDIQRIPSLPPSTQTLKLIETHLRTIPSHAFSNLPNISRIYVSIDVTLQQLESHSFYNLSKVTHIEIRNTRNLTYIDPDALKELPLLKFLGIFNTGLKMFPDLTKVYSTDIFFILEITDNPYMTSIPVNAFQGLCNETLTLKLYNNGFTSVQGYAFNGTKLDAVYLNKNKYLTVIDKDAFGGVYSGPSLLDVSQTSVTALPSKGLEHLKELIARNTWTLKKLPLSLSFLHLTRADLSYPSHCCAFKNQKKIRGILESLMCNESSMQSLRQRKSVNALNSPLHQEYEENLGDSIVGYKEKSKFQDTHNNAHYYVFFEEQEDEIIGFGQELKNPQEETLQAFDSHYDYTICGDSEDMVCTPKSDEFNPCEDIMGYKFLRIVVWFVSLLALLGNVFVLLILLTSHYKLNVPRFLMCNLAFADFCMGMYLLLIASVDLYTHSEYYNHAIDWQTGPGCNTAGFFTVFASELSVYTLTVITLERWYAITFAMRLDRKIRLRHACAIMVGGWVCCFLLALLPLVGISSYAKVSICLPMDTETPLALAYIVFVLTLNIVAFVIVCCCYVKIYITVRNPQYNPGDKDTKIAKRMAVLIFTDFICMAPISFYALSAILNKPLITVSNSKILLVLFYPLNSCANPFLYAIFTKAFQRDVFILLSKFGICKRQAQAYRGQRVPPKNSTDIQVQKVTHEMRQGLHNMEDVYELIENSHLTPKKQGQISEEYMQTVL
Outline: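 TSHR-HEK293 cells in agonist mode, 30 min room-temperature step, then cAMP measured by competitive HTRF (cAMP-d2 with anti-cAMP cryptate) after 1 h at room temperature. Tested at 15 concentrations in triplicate.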

[19] = qHTS assay to identify small molecule antagonists of the estrogen related receptor signaling pathway with the pleiotropic PPARgamma coactivator (PGC) from Tox21 10K library (AID 1224841; call rule not given here; note: actives are mostly falling curves and most rising ones were filed inactive; nearly all actives have a fitted effect of over 50% in size; note: potency is the fitted concentration of half-maximal effect)
Outline: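 Each well held 2,000 PGC/ERR cells, pre-incubated six hours (37 C, 5% CO2). Test substances in DMSO were added by pin tool and left for 18 h at 37 C before luciferase detection by One-Glo.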

[20] = qHTS assay to identify small molecule agonists of the estrogen related receptor signaling pathway with the pleiotropic PPARgamma coactivator (PGC) from Tox21 10K library (AID 1224842); note: nearly all actives have a fitted effect of over 15% in size
Outline: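 PGC/ERR reporter cell line, 2,000 cells per well, incubated 6 h at 37 C before 23 nL compound in DMSO was added. After 18 h at 37 C, One-Glo luminescence read following 30 min at room temperature.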

| Structure (SMILES) | Potency [1] | Potency [2] | outcome [3] | outcome [4] | outcome [5] | Potency [6] | Potency [7] | Potency [8] | Potency [9] | Potency [10] | Potency [11] | Potency [12] | outcome [13] | Potency [14] | Potency [15] | Potency [16] | Potency [17] | Potency [18] | Potency [19] | outcome [20] |
| --- | --- | --- | --- | --- | --- | --- | --- | --- | --- | --- | --- | --- | --- | --- | --- | --- | --- | --- | --- | --- |
| CC(NC(C)(C)C)C(=O)c1cccc(Cl)c1 (configuration not stated) | inactive | inactive | inactive | inactive | inactive | inactive | inactive | inactive | inactive | inactive | inactive | inactive | – | – | – | – | – | – | – | – |
| CCN(CC)c1ccccc1 | inactive | inactive | inactive | – | – | inactive | inactive | inactive | inactive | inactive | inactive | inactive | inactive | – | – | – | – | – | – | – |
| CCCCN(CC)C(=O)SCCC | – | inactive | inactive | – | – | inactive | inactive | inactive | inactive | inactive | inactive | inactive | inactive | inactive | inactive | inactive | inactive | inactive | – | – |
| O=c1ccc(=O)[nH][nH]1 | inactive | inactive | – | – | – | inactive | inactive | inactive | inactive | inactive | inactive | inactive | inactive | – | – | – | – | inactive | inactive | inactive |
| O=NN1CCCC1 | inactive | inactive | – | – | – | 45.3 µM (active) and inactive | 83.4 µM (active) and inactive | – | – | inactive | 11.5 µM (active) and inactive | 16.7 µM (active) and inactive | inactive | inactive | inactive | 28.6 µM (active) and inactive | inactive | inactive | – | – |
| CC(Oc1ccc(Cl)cc1Cl)C(=O)O (configuration not stated) | – | inactive | – | – | – | inactive | inactive | inactive | inactive | inactive | inactive | inactive | inactive | inactive | inactive | – | – | inactive | – | – |
| CC(C)(C)OOC(C)(C)C | inactive | inactive | – | – | – | inactive | inactive | inactive | inactive | inactive | inactive | inactive | inactive | – | – | inactive | inactive | inactive | inactive | inactive |
| Cc1ccc(N)cc1N | – | inactive | inactive | – | – | inactive | – | inactive | inactive | inactive | inactive | – | inactive | – | – | inactive | 53 µM (active) | – | inactive | inactive |
| NCCc1ccc(O)cc1 | – | 48.6 µM (active) and inactive | – | inactive | inactive | inactive | inactive | inactive | inactive | inactive | inactive | inactive | – | inactive | inactive | inactive | inactive | inactive | – | – |
| CCC[CH2][Sn]([Cl])([Cl])[Cl] | inactive | inactive | – | – | – | inactive | inactive | inactive | inactive | inactive | inactive | inactive | inactive | – | – | inactive | inactive | inactive | 31.1 µM (active) | inactive |
| Cc1ccc([N+](=O)[O-])cc1C | – | inactive | inactive | – | – | inactive | inactive | inactive | inactive | inactive | inactive | inactive | inactive | inactive | inactive | inactive | inactive | inactive | – | – |
| Cc1cccc([N+](=O)[O-])c1 | – | inactive | – | – | – | inactive | inactive | inactive | inactive | inactive | inactive | – | inactive | – | inactive | – | – | inactive | inactive | – |
| ClCCBr | inactive | inactive | – | – | – | inactive | inactive | inactive | inactive | inactive | inactive | inactive | inactive | – | – | inactive | inactive | inactive | inactive | inactive |
| CCNc1nc(NC(C)(C)C)nc(SC)n1 | – | inactive and 49 µM (active) | inactive | – | – | inactive | inactive | inactive | inactive | inactive | inactive | inactive | inactive | inactive | inactive | – | – | inactive | – | – |
| CCCC1COC(Cn2cncn2)(c2ccc(Cl)cc2Cl)O1 (configuration not stated) | – | inactive | inactive | – | – | 49.4 µM (active) and 54.5 µM (active) | inactive | inactive | – | 61.1 µM (active) | inactive | inactive | inactive | inactive | inactive | inactive | 62.3 µM (active) and 61.1 µM (active) | inactive | – | – |
| C=CCO | inactive | inactive | – | – | – | inactive | inactive | inactive | inactive | inactive | inactive | inactive | inactive | – | – | inactive | inactive | inactive | – | – |
| Nc1c(Cl)c(Cl)nc(C(=O)O)c1Cl | – | inactive | inactive | – | – | inactive | inactive | inactive | inactive | inactive | inactive | inactive | inactive | – | – | – | – | inactive | – | – |
| CCC(C)(CC)c1cc(NC(=O)c2c(OC)cccc2OC)on1 | – | inactive | inactive | – | – | – | inactive | inactive | inactive | inactive | inactive | inactive | inactive | inactive | inactive | inactive | inactive | – | 30.7 µM (active) and inactive | inactive |
| CN(N=O)c1ccccc1 | inactive | inactive | – | – | – | inactive | inactive | inactive | inactive | inactive | inactive | inactive | inactive | – | – | inactive | inactive | inactive | inactive | inactive |
| CCN(CC)CCO | – | inactive | – | – | – | inactive | inactive | inactive | inactive | inactive | inactive | inactive | inactive | – | – | inactive | inactive | inactive | – | – |
